# Source: PubChem BioAssay (NCI)
# Compounds without any hit were thinned out: in the full panel of roughly 83,000, 20% have a hit.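 Growth was measured after 48 h exposure to one concentration of compound in 96-well plates. Values under 10 count as active.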 A number with no mark means an inactive call. Active and inactive are the calls of the source.
# Columns and labels:
# Test in all cases: NCI-60 one-dose screen, 48 h (100 = growth as untreated, 0 = no growth, -100 = all killed)
# Settings in all cases: 10 µM unless noted
# HCT-15 colon = tested on: HCT-15 colon
# HT29 colon = tested on: HT29 colon
# SNB-75 CNS = tested on: SNB-75 CNS
# SNB-19 CNS = tested on: SNB-19 CNS
# U251 CNS = tested on: U251 CNS
# PC-3 prostate = tested on: PC-3 prostate
# UACC-62 melanoma = tested on: UACC-62 melanoma
# LOX IMVI melanoma = tested on: LOX IMVI melanoma
# SK-MEL-28 melanoma = tested on: SK-MEL-28 melanoma
SMILES,growth (HCT-15 colon),growth (HT29 colon),growth (SNB-75 CNS),growth (SNB-19 CNS),growth (U251 CNS),growth (PC-3 prostate),growth (UACC-62 melanoma),growth (LOX IMVI melanoma),growth (SK-MEL-28 melanoma)
COc1cc(/C=C/c2cc(/C=C/c3ccc(O)c(OC)c3)n(-c3c(C)cccc3C)c(=O)n2)ccc1O,8.19% (active),-37.8% (active),-12.4% (active),13.9%,2.81% (active),-2.22% (active),-11.3% (active),0.0749% (active),0.867% (active)
CC[C@]1(O)C[C@@H]2CN(CCc3c([nH]c4ccccc34)[C@@](C(=O)OC)(c3cc4c(cc3OC)N(C)[C@H]3[C@@](O)(C(N)=O)[C@H](O)[C@]5(CC)[C@@H]6C[C@@H]6CN6CC[C@]43[C@@H]65)C2)C1,11.9%,2.2% (active),50.8%,30.9%,10.7%,20.7%,35.7%,–,68.1%
Cc1cc(N2CCN(c3ccnc4cc(Cl)ccc34)CC2)nc(NC2CCCCC2)n1,3.54% (active),6.72% (active),58.2%,56.6%,30.7%,22.2%,-48.7% (active),–,23.9%
CCC([N+](=O)[O-])S(=O)(=O)c1ccc(C)cc1 (stereo not given),105%,101%,85.1%,94.4%,100%,101%,101%,98.2%,112%
O=C(O)c1c(=O)cccc2ssc12,4.16% (active),-48.6% (active),26.9%,-74.4% (active),-91.9% (active),-19.3% (active),14.3%,1.04% (active),10.8%
O=C(/C=C/C=C/c1ccc2c(c1)OCO2)N/N=C\c1ccc(O)cc1O,17%,48.1%,64%,49.3%,31.3%,38%,14.3%,9.69% (active),42.1%
CC(=O)c1cc(C(=O)c2ccc3c(c2)Sc2ccccc2N3)n2ccccc12,17.9%,-13.1% (active),13.1%,30.9%,9.6% (active),22.2%,–,20.8%,–
COc1cccc2c1C(=O)c1c(O)c3c(c(O)c1C2=O)C[C@](O)(C(=O)CO)C[C@H]3O[C@@H]1C[C@@H](NC(=O)CCCCCN(C)C2(c3ccc(F)cc3)CC3CCC2C3)[C@H](O)[C@@H](C)O1 (stereo not given in full),0.779% (active),-55.5% (active),41.3%,10.4%,-100% (active),-82.7% (active),–,-90.5% (active),–
c1ccc2[nH]c(-c3ccc(Nc4nc(N5CCCC5)nc5[nH]ncc45)cc3)nc2c1,-36.2% (active),-49.1% (active),-79.2% (active),15.5%,-66.1% (active),0.946% (active),–,-84.4% (active),–
COc1ccc2c(c1)C(=O)/C(=C/c1ccccn1)CC2,68.5%,43.3%,75.8%,76.1%,69.3%,87.6%,–,44.5%,–
Cc1cc(N2CCN(c3ccnc4cc(Cl)ccc34)CC2)nc(N2CCOCC2)n1,73.6%,67.6%,88.9%,82.6%,93.9%,51.9%,84.3%,–,104%
NCCNc1nc(Nc2ccc(-c3nc4ccccc4[nH]3)cc2)c2cn[nH]c2n1,101%,62.7%,71.7%,66.5%,-55.4% (active),74%,–,-17.8% (active),–
C/C1=C\CC[C@@]2(C)O[C@H]2[C@H]2OC(=O)C(CN3CCN(CC4C(=O)O[C@H]5[C@H]4CC/C(C)=C/CC[C@@]4(C)O[C@@H]54)CC3)[C@@H]2CC1 (stereo not given in full),95%,104%,85.4%,99.2%,94%,92%,–,93.7%,–
COc1ccc2c(c1)CC/C(=C\c1cncc(Br)c1)C2=O,94.7%,79.7%,120%,90.7%,85.9%,92.7%,–,88.3%,–
COc1ccc(-c2nnc(SCC(=O)c3ccc(Cl)cc3)o2)cc1,104%,96%,88.8%,101%,99.8%,101%,–,97.1%,–
CC(=O)O[C@H]1C(=O)[C@@]2(C)[C@H]([C@H](OC(=O)c3ccccc3)[C@]3(O)C[C@H](OC(=O)[C@H](OC(=O)CCC(=O)OC4CCC(S/N=C(N)/N=C(\N)N(C)C)CC4)[C@@H](NC(=O)c4ccccc4)c4ccccc4)C(C)=C1C3(C)C)[C@]1(OC(C)=O)CO[C@@H]1C[C@@H]2O (stereo not given in full),25.3%,5% (active),-22.3% (active),29.8%,17.1%,28.4%,–,42.9%,–
O=c1oc2c(C(F)(F)F)cccc2cc1-c1csc(Nc2ccc(OCCF)cc2)n1,17.3%,-11.5% (active),19.3%,27.7%,5.11% (active),21%,–,19.7%,–

SMILES,growth (HCT-15 colon),growth (HT29 colon),growth (SNB-75 CNS),growth (SNB-19 CNS),growth (U251 CNS),growth (PC-3 prostate),growth (UACC-62 melanoma),growth (LOX IMVI melanoma),growth (SK-MEL-28 melanoma)
O=C1/C(=C/c2ccccc2O)N=C2SCCCN12,97%,103%,70.6%,90.8%,98.6%,88.2%,–,96.5%,–
CC(=O)c1cc2c(N)c(C(=O)Nc3cccc4ccccc34)sc2nc1C,33.8%,5.75% (active),19.8%,21.7%,15.3%,17.5%,–,41.1%,67.2%
CN1CCN(c2nc(NCCCCNc3ccnc4cc(Cl)ccc34)c3ccccc3n2)CC1,37.4%,4.42% (active),76.9%,53.5%,2.52% (active),66.3%,63.9%,–,-0.901% (active)
Cc1nc(Nc2ccc(F)c(Cl)c2)sc1C(=O)O,11.3%,3.5% (active),-13.4% (active),26.2%,8.16% (active),7.92% (active),–,2.1% (active),–
CCOc1ccc(-n2nc(C(=O)Nc3cc(OC)c(OC)c(OC)c3)nc2-c2cc(OC)c(OC)c(OC)c2)cc1,82.1%,84.6%,65.6%,82.1%,85.1%,70.2%,–,89%,–
COc1ccc(-c2nc(SCC(=O)Nc3ccc(C(=O)/C=C/c4ccc(Cl)cc4)cc3)[nH]c(=O)c2C#N)cc1,97.9%,103%,85.2%,39.4%,-15.3% (active),93.6%,–,-79.4% (active),–
NC(=NCCCOc1ccc(Cl)cc1)Nc1ccc(Cl)cc1,56%,1.24% (active),44.8%,19.3%,41.2%,26.7%,–,40.3%,–
COc1ccccc1Nc1nc(-c2cc3cccc(C(F)(F)F)c3oc2=O)cs1,16%,3.1% (active),15%,26.7%,9.97% (active),21.2%,–,17.3%,–
COc1ccc(CN2c3ccccc3Sc3ccccc32)cc1O,33.1%,8.73% (active),26.6%,33%,18.5%,26.1%,–,43.1%,–
CC(=O)OC[C@H]1O[C@H](OC(C)=O)[C@H](NC(=O)/C=C/CCl)[C@@H](OC(C)=O)[C@@H]1OC(C)=O,99.1%,54.3%,71.3%,86.8%,45.1%,70.4%,–,68.8%,–
COc1cc2c(cc1O)CC[C@@H]1[C@@H]2CC[C@]2(C)[C@@H](OCCN(C)C)CC[C@@H]12,34%,3.38% (active),17.8%,52.4%,27.4%,45.4%,–,52.5%,–
CCOc1ccc(-n2nc(C(=O)Nc3ccccc3)nc2-c2cc(OC)c(OC)c(OC)c2)cc1,35.4%,13%,35.1%,55.8%,36.1%,44.9%,–,55.8%,–
COc1ccc(CN2c3ccccc3Oc3ccccc32)cc1F,47.4%,11.2%,47.9%,67.8%,39.5%,64.8%,–,59%,–
CCOc1cc2ncc(C#N)c(Nc3ccc(F)c(Cl)c3)c2cc1NC(=O)CC1CCSS1 (stereo not given),-71.1% (active),-72.5% (active),-72% (active),-34.5% (active),-58.9% (active),-72.6% (active),–,-81.2% (active),-79.1% (active)
COc1cc2c(cc1O)CC[C@@H]1[C@@H]2CC[C@]2(C)[C@@H](NCCN(C)C)CC[C@@H]12,-83.1% (active),-91.9% (active),-96.6% (active),-79.6% (active),-92.3% (active),-91.2% (active),–,-84.2% (active),–
NC(=NC1C2CC3CC(C2)CC1C3)Nc1ccc(I)cc1 (stereo not given),43.9%,9.6% (active),57.1%,27.5%,50.4%,36.9%,–,61.9%,–
